Measured values as given in PubChem BioAssay (NCI).
About 79,000 compounds went through this panel and 15% of them were active in at least one assay; those are over-represented in the sample as a whole. No stated cut-off is given here; in the data, active means growth inhibition above about 70%; inactive means the rest.

Columns and labels:
[1] = NCI Yeast Anticancer Drug Screen. Data for the rad50 strain (AID 155);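 further: 0% = growth of vehicle-only cultures of the same strain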; conditions: S. cerevisiae rad50 strain growth inhibition, active compounds read high; at 50.0 µM unless noted
How it was run: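 Cells are treated with compound, grown, and their growth is then scored against vehicle-only cultures of the same repair-deficient yeast strain.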

[2] = NCI Yeast Anticancer Drug Screen. Data for the mec2-1 strain (AID 157); conditions: S. cerevisiae mec2-1 strain, active compounds read high; at 50.0 µM unless noted
How it was run: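 Strain: mec2-1 (DNA repair/cell cycle alteration). Compound exposure, then growth measured; inhibition expressed relative to vehicle.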

[3] = NCI Yeast Anticancer Drug Screen. Data for the sgs1 mgt1 strain (AID 161);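 further: 0% = growth of cultures given vehicle only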; conditions: S. cerevisiae sgs1 mgt1 strain, active compounds read high; at 50.0 µM unless noted
How it was run: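 Mutant yeast exposed to compound; growth scored against vehicle-only wells.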

[4] = NCI Yeast Anticancer Drug Screen. Data for the cln2 rad14 strain (AID 165);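 further: 0% = growth equal to vehicle treated cultures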; conditions: S. cerevisiae cln2 rad14 strain, active compounds read high; at 50.0 µM unless noted
How it was run: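 Compounds are applied to the cln2 rad14 yeast strain, and growth is then compared with that of vehicle-treated cultures to give inhibition.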

[5] = NCI Yeast Anticancer Drug Screen. Data for the bub3 strain (AID 167); conditions: S. cerevisiae bub3 mutant strain, active compounds read high; at 50.0 µM unless noted
How it was run: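 Part of a panel of yeast mutants defective in DNA damage repair or cell cycle regulation. Each strain is grown with compound, and inhibition is calculated relative to solvent-treated cultures.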

[6] = NCI Yeast Anticancer Drug Screen. Data for the mlh1 rad18 strain (AID 175); conditions: S. cerevisiae mlh1 rad18 strain growth inhibition, active compounds read high; at 50.0 µM unless noted
How it was run: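 Read-out is yeast growth inhibition, calculated against vehicle-only controls. The compound was applied to a strain engineered with DNA damage repair alterations.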

Measured: growth inhibition

C=C1C2CCC3(CCC4C5(C)CCCC4(C=[N+](CCO)C5)C3C2)C1O (stereo not given)
inactive: [1] -20.7% | [2] -22.5% | [3] -27.9% | [4] 14.1% | [5] -17.6% | [6] -28.6%

Nc1ncnc2c1ncn2C1OC(CSCC(F)(F)F)C(O)C1O (stereo not given)
inactive: [1] -4.05% | [2] -11.8% | [3] -8.65% | [4] 26.6% | [5] -7.8% | [6] -11.4%

COc1ccc2[nH]c3c(C)c4c(c(C)c3c2c1)CN(C)C=C4
inactive: [1] 45.6% | [2] 48.2% | [3] 62.7% | [4] 21.2% | [5] 65.8% | [6] 8.95%

c1ccc(-c2cnoc2-c2ccccc2)cc1
inactive: [1] 14% | [2] 17.6% | [3] 7.15% | [4] -19.8% | [5] -18.7% | [6] 8.3%

CCOC(=O)CN(c1ccccc1)c1nc(=[N+](C)C)ss1
inactive: [1] 7.05% | [2] 0.65% | [3] 6.8% | [4] 2.55% | [5] 1.35% | [6] 22.9%

O=C(O)CCC(CC(=O)O)C(=O)O (stereo not given)
inactive: [1] 19.1% | [2] 4.95% | [3] 16% | [4] 13.7% | [5] 23.9% | [6] 15.4%

O=C(O)c1cccc(C(=O)O)c1-c1c(C(=O)O)cccc1C(=O)O
inactive: [1] -5.2% | [2] 17.8% | [3] 7.7% | [4] -80.5% | [5] 7.45% | [6] 4.05%

COc1c2c(cc3c1C(=O)c1c(O)cccc1C3=O)CC(O)CC2 (stereo not given)
inactive: [1] -14.7% | [2] -33.2% | [3] -13.4% | [4] -10.5% | [5] 2.8% | [6] -22.9%

CCOC(=O)CC(=O)CC(=O)OCC
inactive: [1] 36% | [2] 2.6% | [3] -6.95% | [4] 6.1% | [5] 23% | [6] 7%

CC1=NN(C(=O)c2ccccc2O)C(=O)/C1=C/c1ccccc1O
inactive: [1] -29.1% | [2] -11.8% | [3] -14.8% | [4] -9.7% | [5] -39.5% | [6] -24.6%

CC(C)=CC1(C)/C(=N\O)C(C)(CC(C)C)C(=O)N1O (stereo not given)
inactive: [1] -7.15% | [2] -15.2% | [3] -11.8% | [4] -2.2% | [5] -5.65% | [6] -19.4%

CCCCCCCCCCCCCCCCC(C#N)C(=O)O (stereo not given)
inactive: [1] -14.4% | [2] 0.95% | [3] -18.2% | [4] -1% | [5] -22.8% | [6] -18.9%

C[C@@]1(O)C2CC3CC1(c1ccccc1)CC(/C3=N/O)/C2=N\O (stereo not given in full)
inactive: [1] -14.3% | [2] -17.6% | [3] -1.8% | [4] 26.2% | [5] -16.7% | [6] 8.3%

CC(=O)OC(C#N)c1ccco1 (stereo not given)
inactive: [1] -11.4% | [2] -49.1% | [3] -25.2% | [4] 5.8% | [5] -38.2% | [6] -7.85%

CN1C(=O)/C(=C2\SC(=O)N(CN3CCOCC3)C2=O)c2ccccc21
inactive: [1] -6.1% | [2] -32.9% | [3] -40% | [4] -7.55% | [5] -39% | [6] 2.35%

O=C(Nc1ccc(Cl)cc1)C(Cl)C(Cl)c1ccc(Cl)cc1 (stereo not given)
inactive: [1] -15.6% | [2] -6.3% | [3] -7.65% | [4] -22.4% | [5] 9.05% | [6] -23.1%

Cc1ccc(O)c(Cl)c1C
inactive: [1] 6.4% | [2] -28.1% | [3] -6.7% | [4] 7.4% | [5] -26.3% | [6] 5.1%

CC[N+](C)(CC)CCNC(=O)C(c1ccccc1)c1ccccc1
inactive: [1] 45.6% | [2] -1.45% | [3] 21.1% | [4] 0.5% | [5] 6.65% | [6] 16.2%

Cc1[nH]c2c(C)ccc(C)c2c(=O)c1Br
inactive: [1] -1.65% | [2] 10% | [3] -1% | [4] -16.7% | [5] -1.7% | [6] 3.2%

O=c1[nH]c(C(F)(F)F)c([N+](=O)[O-])c(=O)[nH]1
inactive: [1] -40.9% | [2] -22.4% | [3] 1.6% | [4] -26.4% | [5] -1.9% | [6] -4.7%
